The record followed here is PubChem BioAssay (EPA / NIEHS).

Experiment [1] in a line: APR_HepG2_P-H2AX_72hr: Apredica 72-hour HepG2 Assay for H2AX Phosphorylation (AID 2282916).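 Further: phospho-histone H2A.x immunostain intensity per cell marking DNA damage.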 To be noted: imaging, actives raise or lower the signal. In a few lines: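 Human hepatoma HepG2 cells are dosed across ten concentrations (0.39 to 200 uM, 0.5% v/v DMSO) and incubated 72 hr. Phospho-histone H2A.x is then detected by antibody staining alongside c-Jun and Hoechst, and quantified by automated fluorescence imaging.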

Experiment [2] can be described thus: APR_HepG2_MitoMembPot_72hr: Apredica 72-hour HepG2 Assay for Mitochondrial Membrane Potential (AID 2282917). To be noted: imaging, actives raise or lower the signal. In outline: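 HepG2 cells exposed 72 h to compounds at 0.39–200 uM (0.5% v/v DMSO, duplicates); MitoTracker Red CMXRos 250 nM loaded 30 min before 3.7% formaldehyde fixation, imaged by HCS fluorescence. Bidirectional fit versus DMSO.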

Experiment [3] in a line: APR_HepG2_MitoticArrest_72hr: Apredica 72-hour HepG2 Assay for Mitotic Arrest (AID 2282918). Particulars: high-content imaging, actives raise or lower the signal. In outline:
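HepG2 cells were exposed for 72 hr to compound at 0.39–200 uM (10 concentrations, duplicate) in 0.5% v/v DMSO, fixed in 3.7% formaldehyde, immunostained for phospho-histone H3 with Hoechst 33342 and imaged by high-content fluorescence; bidirectional fits versus DMSO.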

Experiment [4] in a line: APR_HepG2_P-H2AX_24hr: Apredica 24-hour HepG2 Assay for H2AX Phosphorylation (AID 2282920). Particulars: high-content imaging, actives raise or lower the signal. In outline:
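HepG2 human liver cells were exposed for 24 hr to compounds at 0.39–200 uM in duplicate, with 0.5% v/v DMSO final. Fixed cells were immunostained for phospho-histone H2A.x plus Hoechst 33342, imaged by HCS fluorescence, and fitted bidirectionally against DMSO.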

Experiment [5] in a line: APR_HepG2_StressKinase_72hr: Apredica 72-hour HepG2 Assay for Stress Kinase (AID 2282921). To be noted: HepG2 stress kinase (phospho-c-Jun) imaging, actives raise or lower the signal. In a few lines:
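After a 72 h compound treatment spanning 0.39 to 200 uM, formaldehyde-fixed cells are labelled for phosphorylated c-Jun and nuclei, imaged by automated fluorescence microscopy, and activity is fitted in both directions relative to DMSO controls.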

Experiment [6] can be described thus: APR_HepG2_p53Act_72hr: Apredica 72-hour HepG2 Assay for p53 Activation (AID 2282923).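 Further: average cellular p53 protein immunofluorescence intensity in HepG2 cells.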 To be noted: high-content imaging, actives raise or lower the signal. In a few lines:
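Imaging-based endpoint: after 72 hr compound exposure (up to 200 uM, 0.5% DMSO), fixed and permeabilized monolayers were labelled with anti-p53 antibody and imaged; signal change in either direction was fitted relative to DMSO controls.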

The nature of experiment [7]: APR_HepG2_MitoMass_72hr: Apredica 72-hour HepG2 Assay for Mitochondrial Mass (AID 2282924).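 Further: MitoTracker Red CMXRos stain intensity per cell imaged as mitochondrial mass.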 To be noted: high-content imaging, actives raise or lower the signal. In outline: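 Steps: treat HepG2 72 hr (0.39–200 uM, duplicate wells); load MitoTracker Red CMXRos, 250 nM, 30 min; fix with 3.7% formaldehyde, permeabilise with 0.5% Triton X-100; capture images, nuclei via Hoechst 33342; fit bidirectionally against DMSO.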

Experiment [8] can be described thus: ATG_CRE_CIS: Attagene CIS-FACTORIAL HepG2 Assay for human cAMP Responsive Element (CRE) binding protein 3 (AID 2282926). To be noted: HepG2 CRE cis-reporter, Attagene multiplexed mRNA; actives raise or lower the signal. In outline: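 Capillary electrophoresis of 6-FAM-labelled, HpaI-digested PCR products quantified reporter transcripts. These came from HepG2 transiently transfected with cis-element reporters and exposed to test chemicals for 24 hours, with DMSO defining baseline activity.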

Experiment [9] can be described thus: ATG_CMV_CIS: Attagene CIS-FACTORIAL HepG2 Assay for human CMV (Internal Marker) (AID 2282928).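 Further: endpoint acts as a background internal control marker rather than a target.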 Particulars: HepG2 CMV promoter reporter, transcription factor profiling; actives raise or lower the signal. In a few lines:
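Bidirectional fits against DMSO are applied to reporter mRNA, read by RT-PCR with capillary electrophoresis, from HepG2 cells exposed 24 h. The endpoint serves as an internal CMV background marker within the cis-factorial reporter panel.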

Experiment [10] can be described thus: ATG_DR4_LXR_CIS: Attagene CIS-FACTORIAL HepG2 Assay for human Liver X Receptor (LXR), DR4 submotif (AID 2282929). Particulars: HepG2 Attagene DR4 cis-reporter, mRNA transcription; actives raise or lower the signal. In a few lines: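 After transient transfection with multiplexed cis-promoter reporter units, HepG2 cells received test chemicals for 24 h. Reporter mRNA induction, detected by fluorescence after RT-PCR and capillary electrophoresis, was scored relative to DMSO.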

The target in experiment [11] is Aryl hydrocarbon receptor (Homo sapiens) (UniProt P35869). The experiment can be described thus: ATG_Ahr_CIS: Attagene CIS-FACTORIAL HepG2 Assay for human Aryl Hydrocarbon Receptor (Ahr) (AID 2282930). Particulars: HepG2 AhR cis-factorial reporter transcription; actives raise or lower the signal. In a few lines:
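Values derive from bidirectional fitting against DMSO negative control. Underlying signal: cis-element reporter mRNA in transiently transfected HepG2, harvested 24 h post-dose and measured by RT-PCR plus capillary electrophoresis.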

Experiment [12] is described as follows: ATG_AP_1_CIS: Attagene CIS-FACTORIAL HepG2 Assay for human Activator Protein 1 (AP-1) (AID 2282931). To be noted: HepG2 Attagene cis-factorial AP-1 reporter mRNA; actives raise or lower the signal. In outline:
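After 24 h incubation with test chemical, RNA from transfected HepG2 cells was reverse-transcribed, amplified, fluorescently labelled and digested before capillary electrophoresis. Reporters were driven by cis-regulatory promoters; activity fitted bidirectionally versus DMSO.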

Experiment [13] is described as follows: ATG_AP_2_CIS: Attagene CIS-FACTORIAL HepG2 Assay for human Activator Protein 2 (AP-2) (AID 2282932). To be noted: HepG2 AP-2 cis-reporter, Attagene transcription factor profiling; actives raise or lower the signal. In outline:
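Cells (HepG2) transfected with promoter-driven reporter constructs, treated 24 h. Total RNA reverse-transcribed, reporter cDNA PCR-amplified, FAM-labelled by primer extension, digested, resolved by capillary electrophoresis. Activity fitted both directions versus DMSO.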

A short description of experiment [14]: ATG_BRE_CIS: Attagene CIS-FACTORIAL HepG2 Assay for human Bone Morphogenetic Protein (BMP) Response Element (BRE) (AID 2282933). Particulars: HepG2 BMP response element reporter, Attagene transcription factor profiling; actives raise or lower the signal. In outline: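 HepG2 cells transiently transfected with CIS reporter units (endogenous TF activity, BMP response element), dosed 24 h. Reporter mRNA quantified by RT-PCR, fluorescent labelling and capillary electrophoresis; bidirectional fit vs DMSO baseline.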

Experiment [15] can be described thus: APR_HepG2_CellLoss_72hr: Apredica 72-hour HepG2 Assay for Cell Loss (AID 2282915). Particulars: high-content imaging. In a few lines:
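HepG2 cells were exposed for 72 hr to compounds at 0.39–200 uM (ten concentrations, duplicate) in 0.5% v/v final DMSO. Nuclei were stained with Hoechst 33342 after 3.7% formaldehyde fixation, imaged at 20x, and counted; fits bidirectional versus DMSO.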

Experiment [16] can be described thus: APR_HepG2_MicrotubuleCSK_72hr: Apredica 72-hour HepG2 Assay for Microtubule CSK Stabilty (AID 2282919). Particulars: HepG2 microtubule cytoskeleton, high-content imaging, actives raise or lower the signal. In outline:
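Ten-point dosing (0.39–200 uM, 0.5% DMSO) of HepG2 for 72 hr, with taxol as the cytoskeletal positive control. The cells were formaldehyde-fixed and then stained with alpha-tubulin/Cy5 and Hoechst. Imaging at 20x used a −2 um Z offset for tubulin.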

The target of experiment [17] is Retinoic acid receptor alpha (Homo sapiens) (UniProt P10276). The experiment is described as follows: ATG_DR5_RAR_CIS: Attagene CIS-FACTORIAL HepG2 Assay for human Retinoic Acid Receptor Alpha (RARE), DR5 submotif (AID 2282934).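 On AC50: reporter responds to endogenous RAR alpha beta and gamma in HepG2 not RARA alone.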 Particulars: HepG2 Attagene cis-factorial RARE DR5 reporter, mRNA; actives raise or lower the signal. In a few lines:
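Endpoint fitted in both directions relative to DMSO as negative control. It reflects DR5 cis-element reporter mRNA induction in transiently transfected HepG2 cells, measured 24 h after dosing through RT-PCR and fluorescent capillary electrophoresis.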

Experiment [18] can be described thus: APR_HepG2_NuclearSize_72hr: Apredica 72-hour HepG2 Assay for Nuclear Size (AID 2282925). To be noted: high-content imaging, actives raise or lower the signal. In a few lines:
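Compounds (0.39–200 uM, final DMSO 0.5%) were applied to HepG2 for 72 hr. Cells were then formaldehyde-fixed, permeabilized and labelled with Hoechst 33342. Nuclear diameter was quantified from six images per well.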

Values joined by “and” are separate entries in the source; they are usually repeats but may differ in a detail not shown here. Equal values may be shown once. More than one record can exist for a structure, and the calls need not agree. Active and inactive are the calls of the source. How the source made its calls: active means hit-call score of the fitted dose curve at least 0.9, where 1 is the maximum; inactive means score below 0.9.

Sequence of Aryl hydrocarbon receptor (Homo sapiens) (P35869 whole entry, looked up): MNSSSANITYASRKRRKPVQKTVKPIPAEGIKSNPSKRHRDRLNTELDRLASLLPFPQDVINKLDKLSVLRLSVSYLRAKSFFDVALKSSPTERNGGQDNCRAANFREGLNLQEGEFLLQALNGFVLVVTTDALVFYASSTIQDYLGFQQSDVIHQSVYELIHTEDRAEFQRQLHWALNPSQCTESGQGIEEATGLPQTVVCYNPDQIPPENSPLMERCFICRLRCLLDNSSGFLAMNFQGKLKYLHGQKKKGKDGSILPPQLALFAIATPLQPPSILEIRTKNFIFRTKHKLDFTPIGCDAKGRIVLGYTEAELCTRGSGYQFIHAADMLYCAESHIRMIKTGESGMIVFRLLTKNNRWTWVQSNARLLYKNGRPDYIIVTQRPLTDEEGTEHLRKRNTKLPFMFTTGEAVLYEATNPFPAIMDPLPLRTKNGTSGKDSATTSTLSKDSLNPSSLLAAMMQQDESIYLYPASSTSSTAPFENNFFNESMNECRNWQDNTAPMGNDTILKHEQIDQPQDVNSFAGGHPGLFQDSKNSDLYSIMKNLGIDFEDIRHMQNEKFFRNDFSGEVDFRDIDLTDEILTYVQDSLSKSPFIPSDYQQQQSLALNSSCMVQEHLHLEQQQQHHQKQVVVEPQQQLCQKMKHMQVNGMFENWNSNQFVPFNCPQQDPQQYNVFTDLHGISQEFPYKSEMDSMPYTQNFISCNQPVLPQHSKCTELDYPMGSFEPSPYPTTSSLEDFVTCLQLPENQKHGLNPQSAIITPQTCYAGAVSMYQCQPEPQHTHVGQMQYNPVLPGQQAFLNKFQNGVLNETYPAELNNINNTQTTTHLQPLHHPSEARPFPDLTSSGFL
Sequence of Retinoic acid receptor alpha (Homo sapiens) (P10276 whole entry, looked up): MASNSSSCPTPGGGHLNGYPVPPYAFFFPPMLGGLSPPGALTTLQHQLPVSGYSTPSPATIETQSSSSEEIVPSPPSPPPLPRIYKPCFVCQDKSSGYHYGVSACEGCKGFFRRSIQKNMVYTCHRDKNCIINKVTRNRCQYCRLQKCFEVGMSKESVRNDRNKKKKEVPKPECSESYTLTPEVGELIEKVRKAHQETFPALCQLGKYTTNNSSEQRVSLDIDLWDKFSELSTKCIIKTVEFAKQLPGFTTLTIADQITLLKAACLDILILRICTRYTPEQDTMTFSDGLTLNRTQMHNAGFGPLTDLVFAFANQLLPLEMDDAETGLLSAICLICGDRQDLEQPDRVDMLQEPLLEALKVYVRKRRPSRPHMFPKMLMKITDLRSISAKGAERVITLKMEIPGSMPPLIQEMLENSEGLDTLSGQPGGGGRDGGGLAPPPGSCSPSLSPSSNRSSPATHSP

With `Oc1cc(Cl)ccc1Oc1ccc(Cl)cc1Cl`, the AC50 in experiment [1] was 24.4 µM (active) and 34.3 µM (active); in experiment [2] it was 35 µM (active); in [3], 27.9 µM (active); in experiment [4], 27.9 µM (active) and 45.5 µM (active); in [5] it was 49.2 µM (active); in [6], 14.9 µM (active) and 16.3 µM (active). Also, the AC50 in experiment [7] is 170 µM (active); in [8], 8.07 µM (active) [middle of 4 runs]; in experiment [9], 8.95 µM (active) [middle of 5 runs]; in experiment [10] it was 17.6 µM (active) [middle of 4 runs]; in experiment [11] it was 5.97 µM (active); in [12] it was 8.94 µM (active) [middle of 5 runs]. The AC50 was 20.7 µM (active) in experiment [13] and 7.15 µM (active) [middle of 6 runs] in experiment [14]. For the same molecule, the outcome in [1], in [2], in [3], in experiment [4], in [5] and in experiment [6] was inactive. The outcome in experiment [7], in experiment [8], in experiment [9], in experiment [10], in [11] and in experiment [12] was inactive. Moreover, the molecule was called inactive in experiment [13] and in [14].

On to `CC1(C)C(C=C(Cl)Cl)C1C(=O)OC(C#N)c1ccc(F)c(Oc2ccccc2)c1` (configuration not stated), for which the molecule was classed as inactive in [15], in [1], in experiment [2], in experiment [3], in experiment [16] and in [4]. In addition, the molecule was classed as inactive in experiment [5], in [6], in [7], in experiment [8], in experiment [9] and in experiment [11]. In addition, the result in [12], in experiment [13] and in experiment [14] was inactive. Besides, the half-maximal activity concentration (AC50) in experiment [10] is 14.4 µM (active); in [17], 2.57 µM (active).

As for `Cc1[nH]c(=O)n(C(C)(C)C)c(=O)c1Cl`, the molecule was called inactive in experiment [15], in experiment [1], in experiment [2], in experiment [3], in experiment [16] and in experiment [4]. The molecule was called inactive in experiment [5], in [7], in experiment [18], in experiment [9], in experiment [10] and in [11]. In addition, the call in [12], in experiment [13] and in [17] was inactive. The half-maximal activity concentration (AC50) is 30.3 µM (active) in experiment [8] and 50.5 µM (active) in experiment [14].
